Data reported in ChEMBL document CHEMBL3433997, “St. Jude Leishmania screening dataset” (2016).

Key:
Format in all cases: functional
[1] = molecular target: Solute carrier family 2, facilitated glucose transporter member 1 (Homo sapiens) (UniProt P11166); assay: ST_JUDE_LEISH: Cytotoxicity at 2uM final concentration against transgenic Leishmania Mexicana promastigotes LmGLUT1 that are glucose transport deficient and complemented with the human glucose transporter GLUT1. Activity is measured by DNA content using SYBR green in vitro
[2] = molecular target: Hexose transporter 1 (Plasmodium falciparum) (UniProt O97467); assay: ST_JUDE_LEISH: Cytotoxicity at 2uM final concentration against transgenic Leishmania Mexicana promastigotes LmPfHT that are glucose transport deficient and complemented with the Plasmodium falciparum hexose transporter. Activity is measured by DNA content using SYBR green in vitro
[3] = molecular target: Glucose transporter (Leishmania mexicana) (UniProt O61059); assay: ST_JUDE_LEISH: Cytotoxicity at 2uM final concentration against transgenic Leishmania Mexicana promastigotes LmGT2 that are glucose transport deficient and complemented with the L. Mexicana glucose transporter 2. Activity is measured by DNA content using SYBR green in vitro

Chain of Solute carrier family 2, facilitated glucose transporter member 1 (Homo sapiens) (P11166 whole entry): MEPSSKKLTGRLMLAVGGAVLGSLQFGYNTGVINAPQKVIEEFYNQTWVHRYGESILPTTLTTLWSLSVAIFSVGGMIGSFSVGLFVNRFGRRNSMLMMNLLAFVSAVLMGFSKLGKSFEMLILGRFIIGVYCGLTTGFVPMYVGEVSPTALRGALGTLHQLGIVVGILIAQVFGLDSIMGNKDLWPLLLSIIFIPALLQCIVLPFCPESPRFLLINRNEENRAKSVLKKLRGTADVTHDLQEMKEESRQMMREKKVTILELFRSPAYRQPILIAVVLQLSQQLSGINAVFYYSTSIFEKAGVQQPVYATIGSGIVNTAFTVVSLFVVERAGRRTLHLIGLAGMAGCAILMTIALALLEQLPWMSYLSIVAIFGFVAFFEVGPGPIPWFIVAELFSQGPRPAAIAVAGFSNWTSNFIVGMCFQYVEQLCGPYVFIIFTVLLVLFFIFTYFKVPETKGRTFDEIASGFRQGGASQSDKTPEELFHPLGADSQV

SMILES | inhibition [1] | inhibition [2] | inhibition [3]
CS(=O)(=O)Nc1ccc(OCCCCCCOc2ccc(NS(C)(=O)=O)cc2)cc1 | 1.48% | 3.08% | 2.14%
COc1ccc(S(=O)(=O)N2CCOCC2)cc1NC(=O)c1cc2ccccc2o1 | 2.09% | 3.19% | 1.69%
COc1ccc(NC(=O)c2ccc3cc4ccccc4cc3c2)cc1N1CCN(C)CC1 | 0.49% | -0.55% | 0.74%
COc1cccc(-c2csc(C(=O)NCC3CCN(Cc4ccc(C(C)C)cc4)C3)c2)c1 (centres undefined) | -0.64% | -1.41% | 0.03%
COc1ccccc1C1CCN(C2CCC(NC(=O)/C=C/c3cc(F)cc(C(F)(F)F)c3)CC2)CC1 (centres undefined) | -0.82% | 0.7% | 1.96%
Cc1cc(=NN=Cc2ccccc2)c2cc(C(F)(F)F)ccc2[nH]1 | 8.02% | 8.87% | 6.17%
CCN(CC)CCCN(C(=O)Nc1cc(F)cc(F)c1)c1nc(-c2ccc(F)cc2)cs1 | 1.8% | -0.11% | 1.69%
Cc1cc(=NN=CC=Cc2ccccc2)c2ccccc2[nH]1 | 1.28% | 2.74% | 0.81%
Nc1ccc2[nH]cc(C3CCN(CCC4CCN(C(=O)/C=C/c5ccc(Cl)c(Cl)c5)CC4)CC3)c2n1 | 1.27% | -0.31% | -0.02%
COc1cncc(/C=C/c2cncc(C(=O)NCCc3ccc(Cl)cc3Cl)c2)c1 | 4.53% | 5.13% | 3.94%
CCn1c(-c2ccccc2)cc2nnc3ccccc3c21 | 6.68% | 5.32% | 5.02%
CN(C)c1ccc(-c2csc(C(=O)NCC3CCN(CC4CCCCC4)C3)c2)cc1 (centres undefined) | 2.79% | 0.77% | 1.05%
O=C(/C=C/c1ccc(C(F)(F)F)cc1)NCCCCCN1CCCN(C(=O)Nc2ccc(F)c(Cl)c2)CC1 | 1.19% | 1.85% | 0.39%
